Key:
[1] = target: T1, Inhibitor of nuclear factor kappa-B kinase subunit epsilon (Homo sapiens) (UniProt Q14164); settings: at 1 µM;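 also: reported values are averaged percent inhibition figures against human IKKε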
T1 sequence (whole entry): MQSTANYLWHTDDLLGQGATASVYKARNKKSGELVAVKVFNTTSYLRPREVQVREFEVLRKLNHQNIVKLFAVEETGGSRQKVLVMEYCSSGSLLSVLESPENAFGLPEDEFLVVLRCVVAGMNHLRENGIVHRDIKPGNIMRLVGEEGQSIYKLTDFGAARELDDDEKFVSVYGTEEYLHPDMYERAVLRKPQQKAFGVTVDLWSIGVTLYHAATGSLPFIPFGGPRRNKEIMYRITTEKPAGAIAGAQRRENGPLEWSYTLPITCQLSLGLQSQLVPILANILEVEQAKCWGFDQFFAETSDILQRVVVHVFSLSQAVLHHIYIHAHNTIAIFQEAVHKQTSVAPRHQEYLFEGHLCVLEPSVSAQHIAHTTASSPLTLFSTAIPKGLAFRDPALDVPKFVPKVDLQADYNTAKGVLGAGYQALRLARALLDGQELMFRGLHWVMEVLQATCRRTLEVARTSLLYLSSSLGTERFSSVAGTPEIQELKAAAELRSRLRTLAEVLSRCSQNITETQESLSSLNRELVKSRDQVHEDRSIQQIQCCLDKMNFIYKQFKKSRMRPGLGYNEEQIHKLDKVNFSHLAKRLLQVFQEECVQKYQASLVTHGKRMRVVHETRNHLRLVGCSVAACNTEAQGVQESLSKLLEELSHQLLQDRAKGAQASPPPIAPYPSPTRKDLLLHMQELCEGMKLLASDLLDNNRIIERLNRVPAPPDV

[2] = target: T2, Serine/threonine-protein kinase Nek1 (Homo sapiens) (UniProt Q96PY6); settings: at 0.1 µM
T2 sequence (whole entry): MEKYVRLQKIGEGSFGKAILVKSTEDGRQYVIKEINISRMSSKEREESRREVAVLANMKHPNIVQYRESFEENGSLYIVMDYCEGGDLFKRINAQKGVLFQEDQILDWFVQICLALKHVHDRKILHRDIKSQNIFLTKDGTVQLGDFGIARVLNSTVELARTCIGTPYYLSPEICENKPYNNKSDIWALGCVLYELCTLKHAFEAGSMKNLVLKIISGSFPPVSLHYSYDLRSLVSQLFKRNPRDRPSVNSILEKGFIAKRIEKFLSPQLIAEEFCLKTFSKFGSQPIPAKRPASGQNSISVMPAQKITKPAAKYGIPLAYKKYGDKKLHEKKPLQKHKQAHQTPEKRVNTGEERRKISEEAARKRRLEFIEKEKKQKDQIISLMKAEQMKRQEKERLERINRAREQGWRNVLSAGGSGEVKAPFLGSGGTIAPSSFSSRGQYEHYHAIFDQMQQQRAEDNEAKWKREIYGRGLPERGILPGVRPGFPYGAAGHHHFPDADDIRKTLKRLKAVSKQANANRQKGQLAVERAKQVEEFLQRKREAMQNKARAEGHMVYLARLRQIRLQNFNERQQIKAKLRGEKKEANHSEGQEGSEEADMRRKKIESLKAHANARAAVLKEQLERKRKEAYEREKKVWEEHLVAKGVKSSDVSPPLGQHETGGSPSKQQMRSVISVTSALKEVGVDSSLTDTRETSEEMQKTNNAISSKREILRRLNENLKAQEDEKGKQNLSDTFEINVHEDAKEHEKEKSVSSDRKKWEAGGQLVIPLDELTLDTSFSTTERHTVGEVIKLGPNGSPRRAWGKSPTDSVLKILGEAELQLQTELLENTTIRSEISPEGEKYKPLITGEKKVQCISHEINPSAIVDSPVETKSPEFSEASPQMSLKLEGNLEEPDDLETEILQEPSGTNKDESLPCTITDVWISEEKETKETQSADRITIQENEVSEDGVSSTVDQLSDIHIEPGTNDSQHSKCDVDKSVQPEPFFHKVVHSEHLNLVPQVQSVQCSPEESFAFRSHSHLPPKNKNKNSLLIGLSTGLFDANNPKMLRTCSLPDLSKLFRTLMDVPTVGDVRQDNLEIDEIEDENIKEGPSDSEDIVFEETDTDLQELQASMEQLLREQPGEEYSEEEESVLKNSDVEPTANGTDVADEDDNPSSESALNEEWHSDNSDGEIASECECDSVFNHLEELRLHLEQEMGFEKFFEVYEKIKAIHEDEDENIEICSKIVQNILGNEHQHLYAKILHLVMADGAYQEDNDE

[3] = target: T2, Serine/threonine-protein kinase Nek1 (Homo sapiens); settings: at 1 µM
[4] = target: T3, Serine/threonine-protein kinase Nek2 (Homo sapiens) (UniProt P51955); settings: at 0.1 µM
T3 sequence (whole entry): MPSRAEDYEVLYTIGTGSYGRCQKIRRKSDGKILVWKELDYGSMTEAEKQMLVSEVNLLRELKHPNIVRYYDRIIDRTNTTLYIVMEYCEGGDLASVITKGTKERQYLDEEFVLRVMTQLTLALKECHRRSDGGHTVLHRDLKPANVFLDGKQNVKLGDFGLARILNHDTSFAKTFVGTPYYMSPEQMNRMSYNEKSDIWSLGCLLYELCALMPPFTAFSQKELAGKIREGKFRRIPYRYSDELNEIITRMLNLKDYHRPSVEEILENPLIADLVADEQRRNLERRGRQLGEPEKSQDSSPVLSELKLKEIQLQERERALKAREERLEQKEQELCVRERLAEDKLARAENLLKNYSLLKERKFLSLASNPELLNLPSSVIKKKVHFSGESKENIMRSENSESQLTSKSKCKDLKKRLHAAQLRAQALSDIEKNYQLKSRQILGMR

[5] = target: T3, Serine/threonine-protein kinase Nek2 (Homo sapiens); settings: at 1 µM
[6] = target: Serine/threonine-protein kinase Nek6 (Homo sapiens) (UniProt Q9HC98); settings: at 0.1 µM
Serine/threonine-protein kinase Nek6 (Homo sapiens), sequence (Q9HC98 whole entry): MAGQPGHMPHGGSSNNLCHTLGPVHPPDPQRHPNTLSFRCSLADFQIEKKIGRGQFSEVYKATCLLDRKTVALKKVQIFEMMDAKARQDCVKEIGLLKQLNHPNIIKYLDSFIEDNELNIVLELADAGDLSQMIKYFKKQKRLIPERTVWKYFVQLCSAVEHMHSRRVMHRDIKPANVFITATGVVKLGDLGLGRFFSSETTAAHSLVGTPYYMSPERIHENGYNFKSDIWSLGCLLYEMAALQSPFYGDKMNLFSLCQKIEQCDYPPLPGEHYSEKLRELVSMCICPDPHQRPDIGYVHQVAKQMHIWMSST

[7] = target: Serine/threonine-protein kinase Nek6 (Homo sapiens) (UniProt Q9HC98); settings: at 1 µM
[8] = target: Serine/threonine-protein kinase Nek7 (Homo sapiens) (UniProt Q8TDX7); settings: at 0.1 µM
Serine/threonine-protein kinase Nek7 (Homo sapiens), sequence (Q8TDX7 whole entry, looked up): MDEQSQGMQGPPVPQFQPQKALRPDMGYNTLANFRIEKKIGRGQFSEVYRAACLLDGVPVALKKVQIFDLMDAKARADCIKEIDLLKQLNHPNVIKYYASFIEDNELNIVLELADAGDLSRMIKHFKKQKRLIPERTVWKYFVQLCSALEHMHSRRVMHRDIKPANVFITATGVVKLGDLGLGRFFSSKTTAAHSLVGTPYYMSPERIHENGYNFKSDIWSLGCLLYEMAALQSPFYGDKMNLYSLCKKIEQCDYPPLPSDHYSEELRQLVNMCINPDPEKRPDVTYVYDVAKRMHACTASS

[9] = target: Serine/threonine-protein kinase Nek7 (Homo sapiens) (UniProt Q8TDX7); settings: at 1 µM
[10] = target: T4, Serine/threonine-protein kinase Nek9 (Homo sapiens) (UniProt Q8TD19); settings: at 0.1 µM
T4 sequence (whole entry): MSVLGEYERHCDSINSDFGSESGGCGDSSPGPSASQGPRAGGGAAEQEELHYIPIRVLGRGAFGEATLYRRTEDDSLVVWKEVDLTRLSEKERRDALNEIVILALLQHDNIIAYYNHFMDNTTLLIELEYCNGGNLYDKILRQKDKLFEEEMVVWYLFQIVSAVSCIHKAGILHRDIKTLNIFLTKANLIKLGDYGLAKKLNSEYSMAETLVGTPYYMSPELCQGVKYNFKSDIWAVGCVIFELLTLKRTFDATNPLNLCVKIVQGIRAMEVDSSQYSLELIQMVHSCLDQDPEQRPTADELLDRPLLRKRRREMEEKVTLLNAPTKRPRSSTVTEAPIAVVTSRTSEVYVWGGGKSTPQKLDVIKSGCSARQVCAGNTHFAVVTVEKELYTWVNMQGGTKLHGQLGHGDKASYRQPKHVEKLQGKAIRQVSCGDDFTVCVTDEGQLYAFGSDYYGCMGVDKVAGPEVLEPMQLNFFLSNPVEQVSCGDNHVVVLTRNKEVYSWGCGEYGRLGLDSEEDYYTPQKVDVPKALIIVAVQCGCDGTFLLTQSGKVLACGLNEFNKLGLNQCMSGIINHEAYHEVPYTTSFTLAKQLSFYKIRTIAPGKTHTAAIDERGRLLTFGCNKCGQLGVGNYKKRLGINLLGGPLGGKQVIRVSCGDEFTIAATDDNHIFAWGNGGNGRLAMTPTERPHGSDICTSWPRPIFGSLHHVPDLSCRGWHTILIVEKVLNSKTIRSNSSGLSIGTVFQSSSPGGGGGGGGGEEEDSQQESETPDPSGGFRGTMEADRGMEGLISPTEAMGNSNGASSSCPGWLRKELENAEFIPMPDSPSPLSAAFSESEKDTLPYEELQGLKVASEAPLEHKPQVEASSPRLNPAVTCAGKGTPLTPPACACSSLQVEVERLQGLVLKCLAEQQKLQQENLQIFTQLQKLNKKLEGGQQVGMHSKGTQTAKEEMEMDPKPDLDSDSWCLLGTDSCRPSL

[11] = target: T4, Serine/threonine-protein kinase Nek9 (Homo sapiens); settings: at 1 µM
[12] = target: Serine/threonine-protein kinase PLK1 (Homo sapiens) (UniProt P53350); settings: at 0.1 µM
Serine/threonine-protein kinase PLK1 (Homo sapiens), sequence (P53350 whole entry): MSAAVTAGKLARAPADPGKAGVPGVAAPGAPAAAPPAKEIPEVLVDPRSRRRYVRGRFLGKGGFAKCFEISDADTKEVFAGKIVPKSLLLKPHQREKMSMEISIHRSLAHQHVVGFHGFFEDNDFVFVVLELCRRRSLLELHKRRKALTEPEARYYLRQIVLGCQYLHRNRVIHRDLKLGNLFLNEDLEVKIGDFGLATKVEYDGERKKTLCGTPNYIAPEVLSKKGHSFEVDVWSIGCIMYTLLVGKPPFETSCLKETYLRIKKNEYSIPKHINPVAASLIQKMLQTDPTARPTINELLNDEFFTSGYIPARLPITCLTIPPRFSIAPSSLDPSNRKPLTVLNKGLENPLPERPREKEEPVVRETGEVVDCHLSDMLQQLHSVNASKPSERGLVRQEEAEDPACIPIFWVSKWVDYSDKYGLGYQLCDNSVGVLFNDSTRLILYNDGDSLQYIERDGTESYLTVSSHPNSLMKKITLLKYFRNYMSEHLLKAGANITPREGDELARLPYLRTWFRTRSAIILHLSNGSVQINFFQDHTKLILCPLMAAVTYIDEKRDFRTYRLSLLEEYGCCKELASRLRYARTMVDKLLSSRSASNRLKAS

[13] = target: Serine/threonine-protein kinase PLK1 (Homo sapiens) (UniProt P53350); settings: at 1 µM
[14] = target: T5, Dual specificity protein kinase TTK (Homo sapiens) (UniProt P33981); settings: at 0.1 µM
T5 sequence (whole entry): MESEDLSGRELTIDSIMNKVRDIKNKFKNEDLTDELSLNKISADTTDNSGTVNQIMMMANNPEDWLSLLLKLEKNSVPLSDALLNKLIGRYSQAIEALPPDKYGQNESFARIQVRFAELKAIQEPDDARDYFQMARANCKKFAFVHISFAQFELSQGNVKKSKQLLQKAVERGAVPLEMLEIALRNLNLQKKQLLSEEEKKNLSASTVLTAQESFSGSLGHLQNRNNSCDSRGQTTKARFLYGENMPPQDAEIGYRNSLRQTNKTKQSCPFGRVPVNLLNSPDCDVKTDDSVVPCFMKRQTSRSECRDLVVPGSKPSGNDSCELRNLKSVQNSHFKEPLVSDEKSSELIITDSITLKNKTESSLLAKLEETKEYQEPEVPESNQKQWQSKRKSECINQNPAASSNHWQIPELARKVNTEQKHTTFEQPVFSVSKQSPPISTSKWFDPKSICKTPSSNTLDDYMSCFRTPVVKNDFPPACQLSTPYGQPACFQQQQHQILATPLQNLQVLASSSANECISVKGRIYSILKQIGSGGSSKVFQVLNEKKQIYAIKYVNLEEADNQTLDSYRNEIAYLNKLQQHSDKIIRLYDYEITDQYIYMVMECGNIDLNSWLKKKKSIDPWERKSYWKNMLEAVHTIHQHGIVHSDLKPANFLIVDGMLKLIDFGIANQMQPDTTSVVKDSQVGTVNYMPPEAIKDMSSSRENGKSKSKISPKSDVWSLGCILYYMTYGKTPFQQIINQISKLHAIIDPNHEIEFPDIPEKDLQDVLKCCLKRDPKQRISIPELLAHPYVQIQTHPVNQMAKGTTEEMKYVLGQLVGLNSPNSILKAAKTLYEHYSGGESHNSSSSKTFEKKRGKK

[15] = system: T6, Receptor-type tyrosine-protein kinase FLT3 (Homo sapiens), P36888 [D835Y]; settings: at 1 µM
T6 sequence (whole entry): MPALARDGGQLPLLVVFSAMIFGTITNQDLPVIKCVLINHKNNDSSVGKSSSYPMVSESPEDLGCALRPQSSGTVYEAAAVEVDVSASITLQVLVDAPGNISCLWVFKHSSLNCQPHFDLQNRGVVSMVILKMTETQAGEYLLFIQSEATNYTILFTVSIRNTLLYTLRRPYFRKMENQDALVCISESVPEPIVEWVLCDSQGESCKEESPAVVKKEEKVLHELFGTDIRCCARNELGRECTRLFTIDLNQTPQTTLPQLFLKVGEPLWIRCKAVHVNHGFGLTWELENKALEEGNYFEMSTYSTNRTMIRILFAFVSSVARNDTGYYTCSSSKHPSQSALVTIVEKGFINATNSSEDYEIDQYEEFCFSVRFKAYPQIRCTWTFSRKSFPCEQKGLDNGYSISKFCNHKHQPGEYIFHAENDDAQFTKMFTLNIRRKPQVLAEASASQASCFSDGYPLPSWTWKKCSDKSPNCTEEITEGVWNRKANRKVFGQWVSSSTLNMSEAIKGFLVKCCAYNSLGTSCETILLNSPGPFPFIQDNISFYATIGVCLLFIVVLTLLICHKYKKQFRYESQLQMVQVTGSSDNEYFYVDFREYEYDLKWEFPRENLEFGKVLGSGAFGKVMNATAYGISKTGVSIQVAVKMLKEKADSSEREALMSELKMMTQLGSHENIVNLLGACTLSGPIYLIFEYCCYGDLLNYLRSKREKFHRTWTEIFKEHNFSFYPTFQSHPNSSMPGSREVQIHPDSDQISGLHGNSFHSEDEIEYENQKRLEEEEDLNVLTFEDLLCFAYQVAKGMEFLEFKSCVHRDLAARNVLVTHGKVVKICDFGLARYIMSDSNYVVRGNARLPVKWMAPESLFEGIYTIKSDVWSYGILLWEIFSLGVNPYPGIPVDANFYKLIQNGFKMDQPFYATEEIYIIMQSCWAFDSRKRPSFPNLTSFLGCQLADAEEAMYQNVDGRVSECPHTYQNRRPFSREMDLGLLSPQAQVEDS

[16] = target: Vascular endothelial growth factor receptor 3 (Homo sapiens) (UniProt P35916); settings: at 0.1 µM
Vascular endothelial growth factor receptor 3 (Homo sapiens), sequence (P35916 whole entry): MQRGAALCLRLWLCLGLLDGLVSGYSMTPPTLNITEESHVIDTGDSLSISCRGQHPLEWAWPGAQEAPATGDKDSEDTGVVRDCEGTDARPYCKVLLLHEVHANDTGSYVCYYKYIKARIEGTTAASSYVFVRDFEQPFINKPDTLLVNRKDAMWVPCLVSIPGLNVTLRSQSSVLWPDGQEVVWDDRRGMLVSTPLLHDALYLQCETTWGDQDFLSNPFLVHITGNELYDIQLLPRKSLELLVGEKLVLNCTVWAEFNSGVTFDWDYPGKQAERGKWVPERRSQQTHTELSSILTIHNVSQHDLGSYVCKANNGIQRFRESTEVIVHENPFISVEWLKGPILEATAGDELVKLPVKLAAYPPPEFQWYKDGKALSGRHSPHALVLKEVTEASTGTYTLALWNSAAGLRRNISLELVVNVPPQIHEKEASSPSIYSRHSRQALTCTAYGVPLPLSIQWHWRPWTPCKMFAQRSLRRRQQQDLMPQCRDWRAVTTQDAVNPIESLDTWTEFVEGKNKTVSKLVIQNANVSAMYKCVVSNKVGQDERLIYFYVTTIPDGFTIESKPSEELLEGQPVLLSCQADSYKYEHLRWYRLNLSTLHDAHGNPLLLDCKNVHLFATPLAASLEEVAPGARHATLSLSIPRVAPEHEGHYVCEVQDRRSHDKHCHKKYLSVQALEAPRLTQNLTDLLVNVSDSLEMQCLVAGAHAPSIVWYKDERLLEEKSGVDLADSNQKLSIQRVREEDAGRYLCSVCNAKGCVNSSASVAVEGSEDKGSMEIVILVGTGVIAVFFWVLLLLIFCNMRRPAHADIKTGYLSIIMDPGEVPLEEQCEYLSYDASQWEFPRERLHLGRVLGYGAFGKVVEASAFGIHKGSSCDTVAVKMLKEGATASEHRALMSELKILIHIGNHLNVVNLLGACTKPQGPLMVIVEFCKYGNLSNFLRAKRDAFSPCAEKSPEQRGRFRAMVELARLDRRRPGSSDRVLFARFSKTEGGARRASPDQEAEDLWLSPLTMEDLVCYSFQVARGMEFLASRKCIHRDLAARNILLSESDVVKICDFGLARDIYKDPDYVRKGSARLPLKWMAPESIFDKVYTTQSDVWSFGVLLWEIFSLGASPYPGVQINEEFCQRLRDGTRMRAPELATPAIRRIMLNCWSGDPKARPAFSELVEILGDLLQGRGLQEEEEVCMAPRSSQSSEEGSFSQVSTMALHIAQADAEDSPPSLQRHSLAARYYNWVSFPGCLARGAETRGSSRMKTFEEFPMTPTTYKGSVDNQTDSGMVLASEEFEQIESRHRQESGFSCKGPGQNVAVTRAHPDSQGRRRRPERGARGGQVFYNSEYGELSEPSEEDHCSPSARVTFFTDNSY

[17] = target: Vascular endothelial growth factor receptor 3 (Homo sapiens) (UniProt P35916); settings: at 1 µM
[18] = target: Macrophage colony-stimulating factor 1 receptor (Homo sapiens) (UniProt P07333); settings: at 0.1 µM
Macrophage colony-stimulating factor 1 receptor (Homo sapiens), sequence (P07333 whole entry): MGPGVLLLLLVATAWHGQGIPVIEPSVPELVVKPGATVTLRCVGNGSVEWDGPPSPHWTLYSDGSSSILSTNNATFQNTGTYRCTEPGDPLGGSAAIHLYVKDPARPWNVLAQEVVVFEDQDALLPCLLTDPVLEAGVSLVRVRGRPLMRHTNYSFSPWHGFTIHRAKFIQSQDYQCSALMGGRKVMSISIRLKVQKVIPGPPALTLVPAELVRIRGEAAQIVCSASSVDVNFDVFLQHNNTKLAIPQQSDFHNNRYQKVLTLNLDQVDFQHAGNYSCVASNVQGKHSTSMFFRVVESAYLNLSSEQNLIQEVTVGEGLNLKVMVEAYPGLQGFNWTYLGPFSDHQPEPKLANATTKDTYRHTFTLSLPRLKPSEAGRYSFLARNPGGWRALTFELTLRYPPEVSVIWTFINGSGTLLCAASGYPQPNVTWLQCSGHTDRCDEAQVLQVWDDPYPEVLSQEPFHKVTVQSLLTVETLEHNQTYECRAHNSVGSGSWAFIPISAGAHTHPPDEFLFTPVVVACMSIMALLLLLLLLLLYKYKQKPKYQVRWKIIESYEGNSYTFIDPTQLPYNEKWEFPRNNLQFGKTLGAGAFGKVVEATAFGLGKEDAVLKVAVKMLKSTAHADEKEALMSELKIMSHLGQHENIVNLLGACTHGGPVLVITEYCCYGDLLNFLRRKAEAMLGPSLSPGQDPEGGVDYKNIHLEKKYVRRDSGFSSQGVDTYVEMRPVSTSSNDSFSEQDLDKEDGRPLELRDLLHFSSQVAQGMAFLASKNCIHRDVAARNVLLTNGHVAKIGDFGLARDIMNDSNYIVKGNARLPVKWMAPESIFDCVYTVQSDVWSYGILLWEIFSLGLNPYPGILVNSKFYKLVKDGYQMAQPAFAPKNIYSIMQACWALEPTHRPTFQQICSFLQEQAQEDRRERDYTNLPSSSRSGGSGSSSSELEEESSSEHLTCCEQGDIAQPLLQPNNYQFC

[19] = target: Macrophage colony-stimulating factor 1 receptor (Homo sapiens) (UniProt P07333); settings: at 1 µM
[20] = target: Tyrosine-protein kinase Fyn (Homo sapiens) (UniProt P06241); settings: at 0.1 µM
Tyrosine-protein kinase Fyn (Homo sapiens), sequence (P06241 2-537 limits assumed): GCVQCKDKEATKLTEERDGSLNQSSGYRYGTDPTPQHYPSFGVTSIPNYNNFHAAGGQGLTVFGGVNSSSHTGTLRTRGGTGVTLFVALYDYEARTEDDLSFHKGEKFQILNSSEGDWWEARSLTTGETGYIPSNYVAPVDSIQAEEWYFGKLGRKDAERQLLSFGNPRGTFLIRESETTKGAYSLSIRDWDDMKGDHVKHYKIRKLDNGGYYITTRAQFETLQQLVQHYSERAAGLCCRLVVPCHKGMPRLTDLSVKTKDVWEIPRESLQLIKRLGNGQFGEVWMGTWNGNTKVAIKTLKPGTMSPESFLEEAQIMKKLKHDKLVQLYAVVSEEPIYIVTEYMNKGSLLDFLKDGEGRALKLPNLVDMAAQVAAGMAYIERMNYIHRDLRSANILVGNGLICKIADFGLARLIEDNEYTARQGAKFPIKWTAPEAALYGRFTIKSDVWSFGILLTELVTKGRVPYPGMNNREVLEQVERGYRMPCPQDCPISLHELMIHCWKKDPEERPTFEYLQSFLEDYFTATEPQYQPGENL

Structure (SMILES)	inhibition [1]	inhibition [2]	inhibition [3]	inhibition [4]	inhibition [5]	inhibition [6]	inhibition [7]	inhibition [8]	inhibition [9]	inhibition [10]	inhibition [11]	inhibition [12]	inhibition [13]	inhibition [14]	inhibition [15]	inhibition [16]	inhibition [17]	inhibition [18]	inhibition [19]	inhibition [20]
COc1cc(C=NNc2ncnc3c2cnn3Cc2ccccc2)ccc1O	-4.1%	-1.23%	-0.61%	-5.42%	-5.26%	-0.58%	-3.89%	-6.27%	-2.54%	3.47%	-0.84%	-3.5%	-2.85%	-6.4%	2.91%	0.12%	0.41%	14.5%	58.7%	6.12%
Nc1nonc1-c1nc2cnccc2n1C1CCCCC1	16.2%	-1.33%	0.56%	-2.06%	-7.26%	0.47%	-0.88%	0.07%	-0.97%	-5.44%	-2.86%	-2.48%	-0.5%	-1.57%	19.7%	4.11%	16.7%	27.4%	76.3%	2.06%

— ChEMBL document CHEMBL1961873, “Compounds: GSK PKIS; Assays: Nanosyn kinase panel” (2012)
